Most compounds without a hit are left out; they make up all but 2.4% or so of the library.
POLH inh – blocks human DNA polymerase eta activity | Q9Y253 | recombinant Pol eta, fluorescent DNA replication assay | Potency, µM (doses to about 114 µM), without a hit: top-dose activity change, negative = inhibition, actives largely listed as inhibitors | 390,000 tested, 1.2% active | AID 588591; note: % is set by controls: 0 for no effect and ±100 for the full control effect
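Pol eta at 10 nM preincubated with compounds 15 min at room temperature; reaction started with fluorescent substrate (50 nM final) and read kinetically at 0 and 10 min.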
FEN1 inhibitor – blocks human flap endonuclease 1; P39748; AID 588795; Recombinant FEN1 flap cleavage, fluorescence, 15 min; 390,000 tested, 0.35% active; Potency, µM (top dose mostly 114 µM), without a hit: at the top dose activity change, negative = inhibition, actives largely listed as inhibitors; note: % is set by controls: 0 for no effect and ±100 for the full control effect; nearly all actives have a fitted effect of over 65% in size
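Quantitative HTS format: each compound was titrated, incubated with 10 nM nuclease for 15 min at room temperature, then challenged with flap substrate at 50 nM final. Signal change over 15 min gave concentration–effect curves.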
POLI inh – inhibitors of human DNA polymerase iota. 390,000 tested, 1% active. Pol iota fluorescent replication assay, 10 min. Potency, µM (series often up to 115 µM), for the others: at the highest dose activity, negative = inhibition, hits mostly inhibitors
Target sequence (Q9UNA4 whole entry, looked up): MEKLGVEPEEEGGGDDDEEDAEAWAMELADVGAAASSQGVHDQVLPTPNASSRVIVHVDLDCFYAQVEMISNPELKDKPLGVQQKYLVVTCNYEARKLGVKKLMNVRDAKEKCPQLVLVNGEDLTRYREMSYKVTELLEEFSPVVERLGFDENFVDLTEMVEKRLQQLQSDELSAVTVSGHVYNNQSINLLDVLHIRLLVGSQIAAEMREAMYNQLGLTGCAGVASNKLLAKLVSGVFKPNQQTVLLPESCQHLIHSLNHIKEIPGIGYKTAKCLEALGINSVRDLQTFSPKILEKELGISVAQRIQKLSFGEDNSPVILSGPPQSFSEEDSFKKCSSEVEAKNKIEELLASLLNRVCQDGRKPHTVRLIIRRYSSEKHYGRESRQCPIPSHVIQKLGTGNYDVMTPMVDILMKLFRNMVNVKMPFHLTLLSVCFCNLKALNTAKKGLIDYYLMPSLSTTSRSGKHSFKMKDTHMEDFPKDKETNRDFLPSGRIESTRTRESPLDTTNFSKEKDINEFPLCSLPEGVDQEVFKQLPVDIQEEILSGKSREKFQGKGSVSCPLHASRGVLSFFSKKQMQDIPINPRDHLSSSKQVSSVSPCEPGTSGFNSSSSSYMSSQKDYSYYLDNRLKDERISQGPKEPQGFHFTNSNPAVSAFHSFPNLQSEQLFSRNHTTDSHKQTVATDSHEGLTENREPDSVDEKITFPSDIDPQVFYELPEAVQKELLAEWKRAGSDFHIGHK
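Pol iota at 10 nM preincubated 15 min with compounds at room temperature; reaction started with fluorescent substrate, 50 nM final. Fluorescence read kinetically at 0 and 10 min; buffer-only wells as negative control.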
POLB inh – inhibitors of human DNA polymerase beta. Pol beta primer extension/strand displacement, fluorescence kinetic. 340,000 tested, 1.3% active. Potency, µM (highest dose often 114 µM), inactives show top-dose activity change, negative = inhibition, actives largely listed as inhibitors. P06746; note: % is set by controls: 0 for no effect and ±100 for the full control effect
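Enzyme-only controls used 10 nM Pol beta; buffer lacking enzyme served as negative control. Compound preincubated 15 min, then 50 nM substrate added; 0 and 10 min reads at room temperature.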
WRN helicase inh – blocks human WRN helicase | Q14191 | WRN helicase unwinding, fluorescent forked duplex, kinetic | Potency, µM (series often up to 114 µM), without a hit: top-dose activity change, negative = inhibition, hits mostly inhibitors | 360,000 tested, 0.46% active; note: % is set by controls: 0 for no effect and ±100 for the full control effect; nearly all actives have a fitted effect of over 55% in size
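Kinetic fluorescence helicase assay: unwinding of a quenched forked DNA duplex (100 nM final) with 2 mM ATP final raises red fluorescence (525/598 nm). Compounds sat 15 min at room temperature with 20 nM WRN beforehand.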
POLK inh – DNA polymerase kappa (human) inhibition | purified Pol kappa, fluorescent DNA synthesis assay, 10 min | 400,000 tested, 0.53% active | AID 588579 | Potency, µM (titrated, usually from 107 µM), without a hit: at the top dose activity, negative = inhibition, actives largely listed as inhibitors; note: % is set by controls: 0 for no effect and ±100 for the full control effect
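Activity was followed as the change in fluorescence between reads at 0 and 10 min after starting the reaction with 50 nM substrate. Beforehand, 10 nM polymerase had been preincubated with compound for 15 min at room temperature.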
* hit, by the source's call; [ ] = dose if it differs, or a comment. Calls come from the whole dose curve; as a rule, active = well fitted curve in the direction sought with a large enough effect; inconclusive = small, poorly fitted or top-dose-only effect, or another doubt; inactive = no such curve, though single readings can be large; an effect the other way counts as inactive or inconclusive. Potency is the fitted concentration of half-maximal effect.

How did Cc1cc2oc(=O)cc(-c3ccccc3)c2c(C)c1-c1ccoc1 do in these assays?
POLK inh: -5.8%

What do the screens show for `CCOC(=O)c1c(NC(C)=O)c2c3c(sc2n1Cc1nc(-c2ccccc2OCC)oc1C)CCCC3`?
FEN1 inhibitor: 0.2%; POLI inh: 42.8%; POLB inh: 30.6%; POLK inh: 9.6%

How did COc1cccc(C(=O)Nc2cccc(C(=O)OCc3cc(=O)n4c(C)csc4n3)c2)c1 do in these assays?
POLH inh: -14.4%; FEN1 inhibitor: 10.4%; POLI inh: 4.8%; POLB inh: inconclusive; POLK inh: -1.9%[60.1 µM]

How did COc1cc(NC(=O)c2noc3c2CC(C)CC3)c(OC)cc1Cl (stereo not given) do in these assays?
POLH inh: -0.2%; FEN1 inhibitor: -1.0%; POLI inh: inconclusive; POLB inh: -11.7%; POLK inh: -17.4%

How did CCCCNc1c(-c2ccc(OC)c(SC3CCCCC3)c2)nc2ccc(C)cn12 do in these assays?
POLH inh: -26.9%; FEN1 inhibitor: -13.8%; POLI inh: -14.6%; WRN helicase inh: -30.0%; POLK inh: -17.4%

Results for c1cn(-c2cc(-c3ccc4c(c3)OCO4)ncn2)cn1 ?
POLK inh: 25.1µM*

Results for CN(C)[C@H]1C(=O)C(C(=O)NCN2CCCC2)=C(O)[C@]2(O)C(=O)C3=C(O)c4c(O)cccc4[C@@](C)(O)[C@H]3C[C@@H]12 ?
POLK inh: 4.74µM*

Results for CC(C)c1ccc(NC(=O)C2CCCN(S(=O)(=O)c3ccc4[nH]c(=O)ccc4c3)C2)cc1 (stereo not given) ?
FEN1 inhibitor: 8.6%; POLI inh: 11.3%; POLB inh: 0.2%; POLK inh: 1.9%

How did CCOc1cc(/C=C2\C(=N)N3N=C(S(=O)(=O)CC)SC3=NC2=O)ccc1OC(=O)c1ccco1 do in these assays?
POLH inh: inconclusive; FEN1 inhibitor: -0.2%; POLI inh: -4.0%; POLB inh: -46.8%; WRN helicase inh: -6.3%[11.6 µM]; POLK inh: -3.8%

Results for COC(=O)c1cccc(-n2c(C)cc(/C=C3\SC(=O)NC3=O)c2C)c1 ?
POLH inh: -0.2%; WRN helicase inh: -13.1%

How did O=C1CCCC2=C1C(c1ccc(O)c(O)c1)Nc1ccc3ccccc3c12 (stereo not given) do in these assays?
POLH inh: inconclusive; FEN1 inhibitor: -7.8%; POLI inh: 79.4µM*; WRN helicase inh: -19.7%; POLK inh: inconclusive

What do the screens show for `C#CCOCCOCCOCCNc1nc(N2CCN(C(=O)Cn3cc(CCCN=C(N)N)nn3)CC2)nc(N2CCN(C(=O)[C@H](C)n3cc(CCCN=C(N)N)nn3)CC2)n1`?
POLH inh: -14.6%; FEN1 inhibitor: -0.2%; POLI inh: inconclusive; POLB inh: 39.8µM*; WRN helicase inh: 1.4%; POLK inh: inconclusive

Results for COC(=O)c1sc(-c2ccccc2)cc1NC(=O)Nc1ccc(F)cc1 ?
POLH inh: -5.6%; FEN1 inhibitor: 89.1µM*; POLI inh: inconclusive; POLB inh: 1.1%; POLK inh: inconclusive

What do the screens show for `Cc1ccc(NC(=O)CN2C(=O)S/C(=C\c3ccc(-c4cccc(C(=O)O)c4C)o3)C2=O)cc1`?
POLB inh: 100µM*

What do the screens show for `O=C(COC(=O)c1ccc(Br)o1)Nc1nc2c(F)c(F)c(F)cc2s1`?
POLH inh: 56.2µM*; FEN1 inhibitor: -0.5%; POLI inh: -28.8%; POLB inh: 11.2µM*; WRN helicase inh: -15.3%; POLK inh: inconclusive

What do the screens show for `COc1ccc(OC)c(C(c2c(C)[nH][nH]c2=O)c2c(C)[nH][nH]c2=O)c1`?
POLH inh: 0.3%; FEN1 inhibitor: -1.1%; POLI inh: 28.2µM*; POLB inh: 37.5%; WRN helicase inh: -0.2%; POLK inh: -10.6%

Results for C=C(C)Cn1c(=O)c2c(nc3n2CCN3c2cc(C)cc(C)c2)n(C)c1=O ?
POLH inh: -9.2%; FEN1 inhibitor: -3.4%; POLI inh: 79.4µM*; POLB inh: -13.1%; POLK inh: -5.8%

What do the screens show for `COc1ccc(-c2nc3c4cnn(-c5ccccc5F)c4ncn3n2)cc1`?
FEN1 inhibitor: -2.1%; POLI inh: 3.2%; POLB inh: 9.2%; POLK inh: -3.3%

Results for CCOC(=O)c1ccc(N2C(=O)c3[nH]nc(-c4ccc(C)cc4)c3C2c2ccc(O)c(OCC)c2)cc1 (stereo not given) ?
POLH inh: -18.3%; FEN1 inhibitor: -15.9%; POLI inh: -10.8%; POLB inh: 3.7%; POLK inh: -12.2%

What do the screens show for `CCCCCCCCCC[n+]1ccc(/C=C/c2c(C)[nH]c3ccccc23)c2ccccc21`?
FEN1 inhibitor: 44.7µM*; POLI inh: 58.9%; POLK inh: inconclusive

How did Cn1cc(/C=C/c2cc[n+](C)cc2)c2cc(Cl)ccc21 do in these assays?
POLH inh: -21.2%; FEN1 inhibitor: 50.1µM*; POLI inh: 2.0%; POLB inh: inconclusive; WRN helicase inh: -3.4%[57.1 µM]; POLK inh: -6.5%

How did CCc1ccc2oc(C(=O)NCc3ccccc3)cc(=O)c2c1 do in these assays?
POLH inh: -13.3%; FEN1 inhibitor: -3.5%; POLI inh: -8.7%; POLB inh: inconclusive; POLK inh: 5.4%

How did CCOc1ccc(-c2cc3cc(OC)c(OC)cc3c(C)n2)cc1 do in these assays?
POLH inh: 14.8%; FEN1 inhibitor: 0.0%; POLI inh: 58.0%; POLB inh: -20.2%; WRN helicase inh: -32.4%; POLK inh: -10.8%

Results for CCCCOc1ccc(C(=O)N2CCN(CCc3ccncc3)CC2)cc1 ?
POLH inh: 0.9%; FEN1 inhibitor: 14.2%; POLI inh: 12.2%; POLB inh: 4.1%; POLK inh: -15.2%

How did CC(=O)N[C@@H]1C(O)OC(CO)C(O)C1O (stereo not given in full) do in these assays?
POLK inh: -14.6%[60.1 µM]

What do the screens show for `O=C(O)CSc1c2c(nc3cc(C(=O)Nc4ccc(F)c(Cl)c4)ccc13)CCCC2`?
POLH inh: 50.1µM*; FEN1 inhibitor: inconclusive; POLI inh: inconclusive; POLB inh: 20.1%; WRN helicase inh: -5.7%[11.6 µM]; POLK inh: -9.6%

Results for Cc1ccc(S(=O)(=O)N2[C@@H](c3ccc(C(C)(C)C)cc3)C(C(=O)O)=CC[C@H]2c2ccc(Cl)c(Cl)c2)cc1 ?
POLH inh: 0.3%; FEN1 inhibitor: -2.7%; POLI inh: -5.5%; WRN helicase inh: -8.3%; POLK inh: -28.8%

How did O=c1[nH]c(/C=C\c2cccc(O)c2)nc(O)c1[N+](=O)[O-] do in these assays?
POLH inh: -18.0%; FEN1 inhibitor: 10.0%; POLI inh: inconclusive; POLB inh: -24.5%; WRN helicase inh: -12.0%; POLK inh: -3.9%

Results for COc1ccc(-c2cc(=O)c3cc(C)ccc3[nH]2)cc1 ?
POLH inh: 8.9%; FEN1 inhibitor: -6.3%; POLI inh: 79.4µM*; POLB inh: 3.8%; WRN helicase inh: -5.8%; POLK inh: -11.0%

High-throughput results deposited in PubChem by National Center for Advancing Translational Sciences (NCATS).
